# High-throughput results (PubChem)
# A selection: hits, their analogues and other compounds. The true share with any hit is near 5%.
# Vaccinia Venus – inhibitors of vaccinia virus (Venus reporter). hit rate 0.46% among 330,000. Vaccinia virus Venus reporter expression, fluorescence. Potency, µM (highest dose often 36.5 µM), without a hit: at the highest dose activity change, negative = inhibition, usual class: inhibitors; calls by dose curve; tested in A549 cells; note: potency is the fitted concentration of half-maximal effect; nearly all actives have a fitted effect of over 30% in size
# HCMV antiviral – blocks human cytomegalovirus replication | HFF cells, HCMV-luciferase reporter, 72 h; hits give low values | hit rate 4.5% among 410,000 | AID 1259415 | activity change, negative = inhibition, % at 57.5 µM; in the data active = activity change below about -60%; inconclusive = no clear call, values can overlap the other calls; inactive = above about -39%
#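 Cell-based, HFFs, 1000 cells/well, 16 h 37C; cpds in DMSO + HCMV-luc, MOI 1 PFU/cell; 72 h 37C; OneGlo luminescence after 5 min RT; norm. to buffer vs Salinomycin 10uM.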
# Tb PYK inh – T. brucei pyruvate kinase inhibition. TbPYK enzyme, Kinase-Glo Plus ATP luminescence, 45 min. Potency, µM (top dose mostly 76.8 µM), for the others: at the top dose activity, negative = inhibition, usual class: inhibitors. hit rate 0.12% among 410,000. AID 624173; note: potency is the fitted concentration of half-maximal effect; nearly all actives have a fitted effect of over 50% in size
#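 Luminescence from Kinase-Glo Plus, added after a 45-minute room-temperature reaction, served as the end-point read-out. The enzyme and substrate were preincubated with compound before ADP (130 uM final) initiated turnover. Concentration-effect curves came from normalized qHTS data.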
# Vaccinia mCherry – inhibitors of vaccinia virus infection (mCherry reporter signal) | Vaccinia virus mCherry reporter infection, fluorescence | Potency, µM (series often up to 36.5 µM), for the others: at the top dose activity change, negative = inhibition, usual class: inhibitors | hit rate 0.63% among 310,000 | AID 720579; calls by dose curve; tested in A549 cells; note: potency is the fitted concentration of half-maximal effect; nearly all actives have a fitted effect of over 35% in size
# LmPK inhibitor – LmPK (Leishmania mexicana) enzyme inhibition; Q27686; purified LmPK, Kinase-Glo ATP luminescence, 1 h; Potency, µM (highest dose often 57.5 µM), inactives show at the top dose activity change, negative = inhibition, usual class: inhibitors; hit rate 0.37% among 290,000; AID 1721; note: potency is the fitted concentration of half-maximal effect
# Target sequence (Q27686 whole entry, looked up): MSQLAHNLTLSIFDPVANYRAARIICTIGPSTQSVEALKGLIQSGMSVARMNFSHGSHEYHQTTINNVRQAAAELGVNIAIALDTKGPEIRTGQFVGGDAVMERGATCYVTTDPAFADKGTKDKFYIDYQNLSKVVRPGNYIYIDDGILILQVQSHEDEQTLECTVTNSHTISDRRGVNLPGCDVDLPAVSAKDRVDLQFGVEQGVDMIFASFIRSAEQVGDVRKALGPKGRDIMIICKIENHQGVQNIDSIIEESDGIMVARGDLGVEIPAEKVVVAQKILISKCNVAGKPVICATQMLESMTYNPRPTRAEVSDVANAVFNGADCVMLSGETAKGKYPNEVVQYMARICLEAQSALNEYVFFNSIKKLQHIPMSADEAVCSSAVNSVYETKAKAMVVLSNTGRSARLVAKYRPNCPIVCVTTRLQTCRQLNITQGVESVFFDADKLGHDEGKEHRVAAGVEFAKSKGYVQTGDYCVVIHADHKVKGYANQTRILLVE
#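 Kinase-Glo luminescence read after 1 h RT reaction of 0.1 nM LmPK with 0.5 mM PEP and 0.1 mM ADP. Activity scaled between uninhibited and enzyme-free controls.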
# * hit, by the source's call; i = inactive; ? = inconclusive; / = not tested or not shown; ! = not active in a repeat; [ ] = dose if it differs, or a comment. Unless noted, calls come from the whole dose curve; as a rule, active = well fitted curve in the direction sought with a large enough effect; inconclusive = small, poorly fitted or top-dose-only effect, or another doubt; inactive = no such curve, though single readings can be large; an effect the other way counts as inactive or inconclusive. % is set by controls: 0 for no effect and ±100 for the full control effect.
SMILES,Vaccinia Venus,HCMV antiviral,Tb PYK inh,Vaccinia mCherry,LmPK inhibitor
Cn1c(-c2cccc([N+](=O)[O-])c2)[n+](C)c2ccccc21,/,-26,0%,/,2%[11.5 µM]
Nc1nonc1-c1nc2ccccc2n1CC(=O)Nc1ccccc1,-25%,19,-2%,-2%,3%
Cc1cc(-c2n[nH]c(=S)n2/N=C/c2cc([N+](=O)[O-])ccc2Cl)n[nH]1,-14%,-24,4µM*,-16%,15%
CN(C)C(=O)Oc1c(Cl)cc(Cl)c2ccccc12,-16%,-71*,-11%,/,2%
COC(=O)c1cc(=O)nc(NN=Cc2ccccc2)s1,/,18,/,/,/
Cc1cc(C)nc(Sc2ccc([N+](=O)[O-])cc2[N+](=O)[O-])n1,-13%,?,-8%,-29%,2%
O=C(c1ccco1)N1CCN(C(=O)c2cnn(-c3cccc(F)c3)c2C2CCNCC2)CC1,5%,-17,0%,2%,-4%
O=C(c1cccs1)N1C[C@@H](O)[C@H](n2cc(-c3ccc(F)cc3)nn2)C[C@@H]1c1ccc(Cl)cc1,-27%,-22,6%,i,/
CC(Oc1ccc(Br)cc1)C(=O)Nc1nc(-c2ccccn2)cs1 (stereo unspecified),?,-88*,-17%,13µM*,-11%
COc1ccc(N2C(=O)NC(=O)/C(=C/c3ccc([N+](=O)[O-])s3)C2=O)cc1,/,5,13µM*,/,-2%
O=C1C=C(c2ccc3c(c2)OCO3)C[C@@H](c2ccc3c(c2)OCO3)C1,-20%,2,0%,i,/
CCN(CC)c1ccc2cc(NC(=O)CCC(=O)O)c(=O)oc2c1,-8%,-66*,-9%,-9%,-4%
CC(=O)OCCNc1cc(Sc2nc3ccccc3[nH]2)c2nonc2c1[N+](=O)[O-],112µM*,27,-3%,?,0%
Cc1ccccc1OCCn1c(=N)n(C(C)C)c2ccccc21,-12%[7.34 µM],-69*,2%,-15%[7.34 µM],/
Cc1onc(C(=O)N2CCN(C(c3ccccc3)c3ccccc3)CC2)c1[N+](=O)[O-],-4%,-103*,-7%,15%,1%
ClCC(CNCc1ccccc1)c1ccccc1 (stereo unspecified),0%,-26,-1%,-8%,/
Cc1cc(O)ccc1C1(c2ccc(O)cc2C)OC(=O)c2ccccc21,-29%,-96*,0%,/,-1%
Cc1cccc(CC(C)NC(=O)c2cc(COc3ccc(F)cc3F)on2)n1 (stereo unspecified),/,-19,0%,/,5%
Cc1ccc2[nH]c(=O)c(C3C(C#N)=C(N)Oc4c3ccc3cccnc43)cc2c1 (stereo unspecified),?,-92*,53%,10µM*,-2%
O=S(=O)(c1ccccc1)N(CC(F)(F)F)c1ccc(C(O)(C(F)(F)F)C(F)(F)F)cc1,11µM*!,-23,2%,?,/
COc1ccc2[nH]cc(/C=N/NS(=O)(=O)c3ccc(C)cc3)c2c1,/,-64*,-2%,/,2%
Cc1ccccc1NS(=O)(=O)c1ccc(C(=O)NN2CCCCC2)cc1,-14%,-9,-15%,-14%,-2%
COc1cc2cc(CN(Cc3cccs3)C(=S)Nc3cccc(C)c3)c(=O)[nH]c2cc1OC,/,/,/,/,2%
CCOC(=O)c1cc2c(=O)n3ccccc3nc2n(Cc2ccco2)c1=NC(=O)c1ccc(OC)cc1OC,-8%,-27,-11%,-2%,8%
CCOc1cc(/C=C/C(=O)c2ccc(OC)c(CN3CCOCC3)c2)cc(Br)c1O,184%,-98*,0%,11µM*,0%
SMILES,Vaccinia Venus,HCMV antiviral,Tb PYK inh,Vaccinia mCherry,LmPK inhibitor
CCOC(=O)c1cc(-c2cccs2)nc2c1c(C)nn2-c1ccccn1,?,-86*,3%,-25%,4%
Cc1cccc(C(=O)Nc2ccc3c(c2)nc(C)n3C)c1,-4%,-102*,-3%,-13%,-1%
O=C(CNC(=O)C1CCCCC1)OCC(=O)c1ccc(C2CCCCC2)cc1,-6%,/,/,30%,/
CCn1ncc(Br)c1C(=O)Nc1ccc(Cl)cn1,-9%,-65*,4%,0%,-4%
COc1ccc(CN2CCN(c3ncnc4sc5c(c34)CCCC5)CC2)cc1F,?,-70*,-6%,?,/
Cc1oc(-c2ccc(Cl)cc2)nc1CSCC(=O)NC1CCN(Cc2ccccc2)CC1,-13%,-85*,-6%,-26%,4%
CC1(C)O[C@@H]2[C@H](O1)[C@@H](COS(=O)(=O)O)O[C@H]2n1c(=S)[nH]c2c(=O)[nH]c(N)nc21,-16%,9,35µM*,i,/
O=C(CSc1cn[nH]n1)Nc1nc2ccccc2s1,-14%,90,2%,1%,-1%
CCOc1ccc(/C=C/C(=O)Oc2ccccc2)cc1,-10%,18,0%,-13%,0%
CCOC(=O)N1CCC(NC(=O)CSCc2nc(-c3ccc(OCC)cc3)oc2C)CC1,/,?,6%,/,1%
CCn1c(C(=O)NCc2ccc(F)cc2)cc2oc3ccccc3c21,10%,-69*,2%,-16%,/
Cc1cc(N2CCC(C(=O)Nc3ccc(F)cc3F)CC2)n2nc(C)c(-c3ccc(Cl)cc3)c2n1,6%,-4,-7%,3%,/
Cc1cc(C)nc(SCc2ccc(C(=O)NNC(=O)Nc3cccc(Cl)c3)cc2)n1,11µM*,-31,-5%,14µM*,-4%
C=CCn1nc([N+](=O)[O-])nc1Sc1cccc2cccnc12,8.9µM*,/,-16%,7.9µM*,0%
O=C(/C=C/c1ccco1)Nc1cccnc1Cl,/,-8,?,/,16µM*
COc1ccc(-n2c(/C=C/c3ccc(O)cc3)nc3ccccc3c2=O)cc1,/,?,0%,/,-2%
O=C1/C(=C\c2cccs2)Sc2ccc3ccccc3c21,8%,32,8%,-10%,-21%
CCCCNc1c(-c2ccc(SC(C)CC)cc2)nc2cnccn12 (stereo unspecified),22µM*,/,-4%,32µM*,/
Cc1ccc(NC(=O)c2cn(CCC#N)nc2-c2ccc3c(c2)OCCO3)c([N+](=O)[O-])c1,-20%,?,4%,-29%,1%
CC(=O)N1CCc2cc(S(=O)(=O)NC(C(=O)Nc3ccc(C)cc3C)C(C)C)ccc21 (stereo unspecified),2%,-16,-5%,6%,/
CCOC(=O)Nc1ccc2c(c1)Cc1cc([N+](=O)[O-])ccc1-2,-7%,-90*,-3%,-14%,/
Cc1ccc(Nc2nc3ccccc3c(=O)s2)cc1C,-16%,-73*,-11%,-8%,1%
CCCN(Cc1ccc(N(C)C)cc1)CC1CC1,-16%,7,1%,-6%,1%
Fc1ccc(NCc2cn3ccccc3n2)cc1,-12%,78,6%,/,11µM*
Cc1ccc(Cn2c(CO)cnc2SCc2ccc(F)cc2)cc1,-8%,?,1%,-11%,/
O=P(Cc1ccccc1)(Cc1ccccc1)c1ccccc1,-11%,27,0%,-13%,/
CCCNC(=O)c1ccc(-n2c(-c3ccccc3)cc3c2CCCCC3)cc1,-9%,-87*,1%,i,/
